High-throughput results as filed in PubChem.
Only some compounds are listed: those with a hit (about 17% of all), similar ones and a draw of the others.
DT40 TDP1 CPT: growth inhibition of DT40 Tdp1-/-;hTDP1 cells with camptothecin (screen for TDP1 inhibitors). chicken DT40 Tdp1-/-;hTDP1 cells + 20 nM CPT, ATP luminescence, 48 h. Potency, µM (series often up to 46.2 µM), inactives show top-dose activity change, negative = growth inhibition, actives largely listed as inhibitors. hit rate 12% among 420,000. AID 686979; note: % is set by controls: 0 for no effect and ±100 for the full control effect; nearly all actives have a fitted effect of over 55% in size
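Cell growth measured by CellTiter-Glo luminescence after a minimum 48 h, 37 C compound exposure with 20 nM CPT in Tdp1-knockout DT40 cells stably expressing hTDP1, seeded 400/well; qHTS titration format.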
HepG2 viability: counter-screen for TGF-b inhibitors: cytotoxicity in HepG2 cells. Potency, µM (top dose mostly 46.1 µM), for the others: at the highest dose activity change, negative = cytotoxicity, actives largely listed as cytotoxic. HepG2 CAGA-GFP viability, ATP luminescence, 18 h. hit rate 0.76% among 410,000
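HepG2 CAGA-GFP cells (1000/well, DMEM with 1% FBS) received compound, then TGF-beta at 500 pg/mL final, and were incubated 18 hours at 37 degrees C. Viability was read by CellTiter-Glo luminescence. Media-only wells were set as complete cell-killing and DMSO as no toxicity.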
TGFb inhibitor: blocks TGF-b signaling; HepG2 CAGA-GFP TGF-b/SMAD3 reporter, GFP fluorescence, 18 h; TGF-beta stimulated, 500 pg/mL final; Potency, µM (titrated, usually from 46.1 µM), without a hit: top-dose activity, negative = inhibition, actives largely listed as inhibitors; AID 588855; hit rate 1.2% among 410,000; note: % is set by controls: 0 for no effect and ±100 for the full control effect; nearly all actives have a fitted effect of over 65% in size
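Inhibition was scored as loss of TGF-beta-induced (500 pg/mL final, 18 hours, 37 degrees C) GFP in HEPG2 cells carrying a CAGA-GFP reporter, in DMEM with 1% FBS. Well GFP was summed per cell; Activity was normalised to unstimulated and stimulated DMSO wells, then concentration-response fitting.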
DT40 TDP1 no CPT: qHTS for Inhibitors of human tyrosyl-DNA phosphodiesterase 1 (TDP1): qHTS in cells in absence of CPT; DT40 Tdp1-/- hTDP1 cells, no CPT, ATP luminescence, 48 h; hit rate 15% among 420,000; Potency, µM (top dose mostly 46.2 µM), for the others: top-dose activity change, negative = growth inhibition, usual class: inhibitors; note: % is set by controls: 0 for no effect and ±100 for the full control effect; nearly all actives have a fitted effect of over 55% in size
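Luminescent ATP content (CellTiter-Glo) served as the growth readout. Knockout chicken DT40 cells expressing human TDP1 were exposed to compounds without camptothecin for a minimum 48 hr at 37 °C.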
HT1080 IDH1KD tx: toxicity to HT-1080 IDH1 knockdown cells (counter line); HT-1080 IDH1 knockdown viability, ATP luminescence, 48 h; Potency, µM (titrated, usually from 46.1 µM), for the others: at the highest dose activity, negative = toxicity, actives largely listed as cytotoxic; hit rate 2% among 360,000; AID 686971;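 note: 0% = DMSO wells and -100% = cell-free medium wells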
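After a 2 h attachment period, IDH1KD HT-1080 cells took pin-transferred compound for 48 h at 37 °C; ATP-based luminescence after 10 min room-temperature reagent incubation reported viability.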
HT1080-NT tox: kills 2HG-producing HT-1080-NT fibrosarcoma cells; HT-1080-NT fibrosarcoma viability, CellTiter-Glo ATP luminescence, 48 h; Potency, µM (titrated, usually from 46.1 µM), for inactives: at the highest dose activity, negative = less viability, hits mostly cytotoxic; hit rate 1.6% among 360,000; AID 686970;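 note: NT is the 2HG producing partner of a matched IDH1 knockdown line; 0% = DMSO-treated cells and -100% = media-only wells without cells; nearly all actives have a fitted effect of over 55% in size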
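Compounds were tested in concentration-response format on HT-1080-NT cells for 48 hours at 37 degrees C. Cell viability came from CellTiter-Glo luminescence; curves were classified by r2, response magnitude and activity.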
* = called active by the depositor; ? = inconclusive; . = not tested or not shown; ! = not active in a repeat; [ ] = remark or other dose. Calls come from the whole dose curve; as a rule, active = well fitted curve in the direction sought with a large enough effect; inconclusive = small, poorly fitted or top-dose-only effect, or another doubt; inactive = no such curve, though single readings can be large; an effect the other way counts as inactive or inconclusive. Potency is the fitted concentration of half-maximal effect.

SMILES | DT40 TDP1 CPT | HepG2 viability | TGFb inhibitor | DT40 TDP1 no CPT | HT1080 IDH1KD tx | HT1080-NT tox
Cc1cc(C(=O)N(Cc2cc3cc4c(cc3nc2N2CCOCC2)CCC4)CC2CCCO2)c(=O)[nH]c1C (stereo not drawn) | 4.7% | . | . | -4.7% | . | .
Cc1ccc2oc(=O)n(CCOc3ccccc3Cl)c2c1 | ? | -13.6% | 2.5% | -29.0% | -6.0% | -6.0%
Cc1ccc(NC(=O)CCCn2c(=O)c3cccn3c3cccnc32)cc1C | ? | -4.2% | -23.7% | ? | . | .
CCc1nc2c(OCc3cccc(Cl)c3)cccn2c1N(C)C(=O)Nc1ccccc1OC | 18.4µM* | -7.5% | ? | 23.1µM* | ? | ?
COc1ccc(NC(=O)CCCS(=O)(=O)c2nc(-c3ccccc3OC)cc(C(F)(F)F)n2)c(OC)c1 | -10.0% | -5.2% | -11.3% | -20.3% | . | .
CCN1CCN(c2cc(C)c3cc(NC(=O)Cc4ccc(OC)c(OC)c4)ccc3n2)CC1 | -17.8% | -41.2% | 7.7% | -15.4% | -15.9% | -16.6%
Cc1nn(CCCC(=O)Nc2cc(C(F)(F)F)ccc2Cl)c(=O)c2c1sc1ccccc12 | -24.3% | -2.4% | 13.0% | -2.3% | . | .
CNC(=O)c1c(NC(=O)c2ccc(S(=O)(=O)N3CCCc4ccccc43)cc2)sc2c1CCN(C)C2 | 23.1µM* | -36.2% | 6.5% | 13µM* | -2.9% | -5.6%
CCOC(=O)c1c(NC(=O)CSc2nnc(-c3cccc(C)c3)n2CC)sc(C(C)=O)c1C | 23.1µM* | -65.2% | ? | 23.1µM* | ? | -13.5%
O=[N+]([O-])c1cccc(CON=Cc2ccccc2O)c1 | -8.3% | -4.9% | -2.3% | ? | -0.5% | -2.8%
COc1ccc(C2/C=C\CN(C(=O)CC(C)(C)C)CC(=O)N2Cc2ccc(F)cc2)cc1 (stereo not drawn) | ? | -14.0% | -10.2% | ? | -6.2% | 0.1%
COc1ccc(Cl)cc1N1C(=O)/C(=C\c2sccc2C)N=C1SCC(=O)NC1CC1 | 16.4µM* | 0.7% | 4.1% | 16.4µM* | -29.1% | ?
Cc1ccc(CN(Cc2ccco2)C(=O)c2ccccc2Cl)o1 | 23.1µM* | -4.4% | -46.5% | ? | . | .
Cc1noc(C)c1-c1cncnc1NCCN1CCOCC1 | 3.6% | . | . | 7.0% | . | .
CC(=O)c1ccc(OCc2cc(C(=O)N3CCOCC3)no2)cc1 | -23.3% | -0.6% | -3.9% | -11.3% | 3.4% | 13.1%
Cc1ccc(NC(=O)C2C3CCC(O3)C2C(=O)O)cc1Cl (stereo not drawn) | -1.0% | -9.2% | -21.2% | -20.1% | ? | -24.1%
Cc1ccc(-c2nc(CSc3nc4ccccc4c(=O)n3CCO)cs2)cc1 | ? | 9.2% | -7.0% | 16.4µM* | -22.1% | -26.0%
COc1ccc(Nc2cc(C)c3cc(NC(=O)c4cc(OC)cc(OC)c4)ccc3n2)cc1 | 9.2µM* | -30.4% | ? | 7.31µM* | . | .
COc1ccc2c(c1)OCC(Cc1ccc(OC)c(OC)c1)C2O (stereo not drawn) | 0.1% | . | . | ? | . | .
OCCN(CCO)CC(O)Cn1c2ccccc2c2ccccc21 (stereo not drawn) | -19.6% | -12.0% | 26.5% | ? | -2.4% | -23.3%
COc1cccc(/C=N/NC(=O)c2cc3c(OC)cccc3[nH]2)c1OC | -19.5% | -44.1% | ? | 7.31µM* | 14.5% | 3.9%
CC(C)NC(=O)N1CCC2(CC1)CCN(C(=O)c1ccncc1)CC2 | 5.4% | . | . | 2.1% | . | .
CCOc1ccc2nc(NC(=O)Nc3ccccc3)sc2c1 | ? | -15.6% | -4.1% | ? | -21.8% | -3.0%
CCOC(=O)c1ccc(S(=O)(=O)N2CCN(C)CC2)cc1 | 2.8% | -6.3% | -2.9% | -2.0% | 15.1% | 2.5%
COc1ccc(NC(=O)CSc2nc3ccccc3c(=O)n2CCCN2CCOCC2)c(OC)c1 | ? | -16.5% | -5.2% | ? | -11.7% | 3.9%
SMILES | DT40 TDP1 CPT | HepG2 viability | TGFb inhibitor | DT40 TDP1 no CPT | HT1080 IDH1KD tx | HT1080-NT tox
COc1ccc(C2c3c(-c4c(C)cc(C)cc4O)n[nH]c3C(=O)N2Cc2ccco2)cc1 (stereo not drawn) | 14.6µM* | -105.4% | ? | 16.4µM* | . | .
CCc1cnc2c(c1SCCC(C)C)c(=O)n(C)c(=O)n2C | 25.9µM* | -20.9% | -29.0% | ? | . | .
O=C(Nc1ccc(N2CCCC2)cc1)C(Cl)c1ccccc1 (stereo not drawn) | 8.2µM* | -30.1% | -15.6% | 13µM* | -11.8% | -5.9%
O=C(NCc1ccccc1)C(=O)NCC(c1cccnc1)N1CCN(c2ccccc2)CC1 (stereo not drawn) | 16.4µM* | -30.2% | ? | 13µM* | . | .
COc1cccc(/C=C2\CCc3ccccc3C2=O)c1 | ? | -36.1% | ? | ? | ? | ?
CCOC(=O)c1ccc(S(=O)(=O)N2CCN(CCC#N)CC2)cc1 | 0.5% | -2.0% | -0.2% | -25.7% | 9.5% | 9.5%
Cc1ccc(Cc2c(-c3ccc(Br)cc3)nc3cc(C)ccn23)cc1 | 23.1µM* | 1.4% | 12.7% | 20.6µM* | 16.5% | 20.4%
Nc1nc(N)c(-c2ccccc2)s1 | -10.0% | 19.5% | 3.5% | -1.2% | . | .
Cc1ccnn1CC(=O)N/N=C/c1ccc([N+](=O)[O-])s1 | 25.9µM* | -122.0% | 11.2µM* | 23.1µM* | -20.6% | ?
CC(C)(C)c1ccc(NC(=O)CSc2nnc3scc(-c4ccccc4)n23)cc1 | ? | -36.5% | -23.1% | ? | . | .
O[C@@H]([C@H](O)[C@H](O)CBr)[C@H](O)CBr | 18.4µM*! | 7.0% | 0.4% | 11.6µM*! | 10.2% | 21.6%
CCCCC1Cc2[nH]c(=S)[nH]c(=O)c2C(c2ccc(F)cc2)O1 (stereo not drawn) | -7.8% | 5.2% | 0.9% | -3.8% | 13.5% | 7.9%
O=C(N/N=C/c1cccnc1)c1cc(-c2ccc(Cl)cc2)nc2ccccc12 | ? | -18.7% | -9.3% | 8.2µM* | -7.5% | 2.5%
